Results reported in PubChem BioAssay (EPA / NIEHS).
Values joined by “and” are separate entries in the source; they are usually repeats but may differ in a detail not shown here. Equal values may be shown once. Inconclusive results are not listed. Active and inactive are the calls of the source. Rule for the calls: active = hit-call score of the fitted dose curve at least 0.9, where 1 is the maximum; inconclusive = response in the unintended direction; inactive = score below 0.9.

System: not listed separately
Assay: TOX21_p53_BLA_p3_viability: Viability Assessment in the Tox21 HCT-116 p53 Agonism Beta-lactamase Assay, Phase 3 (AID 2283593);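 note: cells exposed to compound for 16 h before reading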
How it was run: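 Cellular ATP was quantified by CellTiter-Glo luminescence, read after 30 min at room temperature. Beforehand, HCT116 cells (4000/well) received compound 5 h post-seeding, 217-fold diluted from DMSO, then incubated 16 h at 37C.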

| SMILES | outcome | AC50 |
| --- | --- | --- |
| Nc1ccccc1C(=O)OCCc1ccccc1 | inactive |  |
| N#Cc1cccc(C#N)c1 | inactive |  |
| O=C(O)CCCc1ccc(N(CCCl)CCCl)cc1 | inactive |  |
| Nc1cc(Cl)cc(Cl)c1 | inactive |  |
| COC(C)(C)CCC[C@H](C)C/C=C/C(C)=C/C(=O)OC(C)C | inactive |  |
| BrCBr | inactive |  |
| CCc1cccc(C)c1N(C(=O)CCl)[C@@H](C)COC | inactive |  |
| CN(C)C(=O)C(c1ccccc1)c1ccccc1 | inactive |  |
| CC1CCCC1.[C-]#[O+].[C-]#[O+].[C-]#[O+].[Mn] | inactive |  |
| O=C(O)COc1ccccc1 | inactive |  |
| Oc1cc(Cl)ccc1Cl | inactive |  |
| O=[N+]([O-])c1cc(C(F)(F)F)c(Cl)c([N+](=O)[O-])c1Cl |  | 35.6 µM (active) |
| C[C@]12CCC(=O)C(O)=C1CC[C@@H]1[C@@H]2CC[C@]2(C)C(=O)CC[C@@H]12 | inactive |  |
| CSc1nc(N=[N+]=[N-])nc(NC(C)C)n1 | inactive |  |
| O=[N+]([O-])O.O=[N+]([O-])O.[Cd] | inactive |  |

Target: Cellular tumor antigen p53 (Homo sapiens) (UniProt P04637)
Sequence (P04637 whole entry, looked up): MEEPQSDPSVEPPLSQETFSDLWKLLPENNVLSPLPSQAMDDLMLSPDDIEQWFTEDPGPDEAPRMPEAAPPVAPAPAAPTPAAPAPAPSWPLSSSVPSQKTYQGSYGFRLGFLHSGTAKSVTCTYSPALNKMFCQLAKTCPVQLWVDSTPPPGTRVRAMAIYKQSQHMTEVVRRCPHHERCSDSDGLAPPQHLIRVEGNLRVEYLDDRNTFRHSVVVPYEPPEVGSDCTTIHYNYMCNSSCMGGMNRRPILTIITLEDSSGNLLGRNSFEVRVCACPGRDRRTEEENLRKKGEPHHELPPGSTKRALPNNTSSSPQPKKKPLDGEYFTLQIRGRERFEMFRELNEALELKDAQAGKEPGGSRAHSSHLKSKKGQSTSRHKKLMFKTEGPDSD
Assay: TOX21_p53_BLA_p3_ratio: Tox21 HCT-116 p53 Agonism Beta-lactamase Assay, Ratio, Phase 3 (AID 2283596)
How it was run: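 Cells were seeded at 4000/well, rested 5 h at 37C, then dosed with DMSO compound solutions (217-fold dilution) for 16 h. CCF4-AM substrate was loaded for 2 h at room temperature, and the 460/530 nm emission ratio was fitted for gain of signal versus DMSO.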

| SMILES | outcome | AC50 |
| --- | --- | --- |
| C#CC1(O)CCCCC1 | inactive |  |
| O=c1[nH]c(Cl)c(Cl)cc1Cl | inactive |  |
| [CH3][Sn]([Cl])([Cl])[Cl] | inactive |  |
| Nc1ccccc1C(=O)OCCc1ccccc1 | inactive |  |
| N#Cc1cccc(C#N)c1 | inactive |  |
| O=C(O)CCCc1ccc(N(CCCl)CCCl)cc1 |  | 43.5 µM (active) and 42.8 µM (active) and 23 µM (active) |
| Nc1cc(Cl)cc(Cl)c1 | inactive |  |
| COC(C)(C)CCC[C@H](C)C/C=C/C(C)=C/C(=O)OC(C)C | inactive |  |
| BrCBr | inactive |  |
| CCc1cccc(C)c1N(C(=O)CCl)[C@@H](C)COC | inactive |  |
| CC(Cc1ccc(C(C)(C)C)cc1)CN1C[C@@H](C)O[C@@H](C)C1 (some centres not stated) | inactive |  |
| O=C(O)c1cc[c]([Hg][Cl])cc1 | inactive |  |
| O=S(=O)(c1ccccc1)c1ccccc1 | inactive |  |
| CN(C)C(=O)C(c1ccccc1)c1ccccc1 | inactive |  |
| O=P(O)(Oc1ccccc1)Oc1ccccc1 | inactive |  |
| CC1CCCC1.[C-]#[O+].[C-]#[O+].[C-]#[O+].[Mn] | inactive |  |
| O=C(O)COc1ccccc1 | inactive |  |
| [Cl][Sb]([Cl])[Cl] | inactive |  |
| Cc1ccc(N(SC(F)(Cl)Cl)S(=O)(=O)N(C)C)cc1 | inactive |  |
| O=CNC(N1CCN(C(NC=O)C(Cl)(Cl)Cl)CC1)C(Cl)(Cl)Cl (configuration not stated) | inactive |  |
| Oc1cc(Cl)ccc1Cl | inactive |  |
| O=[N+]([O-])c1cc(C(F)(F)F)c(Cl)c([N+](=O)[O-])c1Cl |  | 22.2 µM (active) |
